Screening results deposited in PubChem BioAssay by several laboratories.
The list is not random: actives were taken first. Their share in the collection is about 6.9%.
GRIN3A LBD mod: modulates the human NR3A ligand-binding domain. NR3A LBD differential scanning fluorimetry, Tm shift; 0% = protein alone, 100% = glycine-bound protein. Tm shift relative to glycine control, % at 25 µM. hit rate 2.5% among 340,000. AID 1259313;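 active = melting temperature shift of at least 10% of the positive control shift, at one fixed dose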
Beta cell apopt: blocks beta cell apoptosis; INS-1E cytokine-induced death, ATP luminescence, 48 h; percent of positive-control rescue, neutral wells zero; protection from apoptosis, % (no concentration beside the values); hit rate 0.8% among 300,000;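 active = Every replicate reaches about 75%, or at least half do and their mean reaches it too, limit read from the data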;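 also: 0% = cytokine-treated negative control wells and 100% = positive control rescue; higher means more ATP so stronger rescue from cytokine killing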
Mdm2 MdmX PPI: disrupts the human Mdm2-MdmX interaction; hit rate 3% among 330,000; AID 485346; inhibition, % at 8 µM; SaOS-2 split-luciferase Mdm2/MdmX complementation, luminescence;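 active = inhibition of at least 50% at 8 µM in the primary screen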
Target sequence (O15151 whole entry, looked up): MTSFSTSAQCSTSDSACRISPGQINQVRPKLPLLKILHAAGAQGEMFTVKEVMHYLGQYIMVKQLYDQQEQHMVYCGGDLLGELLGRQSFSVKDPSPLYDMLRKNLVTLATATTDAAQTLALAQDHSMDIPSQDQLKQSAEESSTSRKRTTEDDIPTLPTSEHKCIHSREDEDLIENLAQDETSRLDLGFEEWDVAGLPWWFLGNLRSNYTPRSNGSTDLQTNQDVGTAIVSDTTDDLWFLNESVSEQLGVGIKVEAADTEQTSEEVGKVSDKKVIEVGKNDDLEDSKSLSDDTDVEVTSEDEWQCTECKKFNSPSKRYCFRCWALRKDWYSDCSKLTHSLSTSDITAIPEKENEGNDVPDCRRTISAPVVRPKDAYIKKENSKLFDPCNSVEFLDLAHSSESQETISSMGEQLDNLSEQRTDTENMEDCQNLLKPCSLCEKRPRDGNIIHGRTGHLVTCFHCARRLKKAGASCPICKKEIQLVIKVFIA
Target sequence (Q00987 whole entry, looked up): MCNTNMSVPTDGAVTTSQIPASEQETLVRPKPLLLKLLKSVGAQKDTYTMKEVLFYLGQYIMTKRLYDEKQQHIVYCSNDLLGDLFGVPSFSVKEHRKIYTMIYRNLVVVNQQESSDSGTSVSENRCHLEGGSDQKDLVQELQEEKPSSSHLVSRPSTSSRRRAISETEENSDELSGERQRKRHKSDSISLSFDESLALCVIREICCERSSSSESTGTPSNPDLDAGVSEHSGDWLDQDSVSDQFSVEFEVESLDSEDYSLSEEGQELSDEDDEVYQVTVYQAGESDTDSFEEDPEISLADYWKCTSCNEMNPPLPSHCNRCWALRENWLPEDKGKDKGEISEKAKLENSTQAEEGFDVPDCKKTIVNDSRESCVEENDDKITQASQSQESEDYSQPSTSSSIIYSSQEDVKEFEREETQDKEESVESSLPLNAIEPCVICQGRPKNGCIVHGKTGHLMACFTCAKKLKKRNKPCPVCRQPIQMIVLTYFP
CSC inhib: blocks cancer stem cells. hit rate 1.1% among 300,000. cancer stem cell-like cells viability, luminescence. AID 2717. inhibition, % at 7.5 µM; in the data active = inhibition above about 75%; tested in HMLE shEcad cells
SKKanGAS inh: inhibitors of SKKanGAS S. pyogenes growth in kanamycin (SK-promoter or general growth effect); BacTiter-Glo, 6 h; inhibition, % at 7.5 µM; hit rate 1.3% among 300,000;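 active = mean replicate score, as percent of positive control median, at least 50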;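 also: strain carries kanamycin resistance gene driven by streptokinase promoter and grows in 40 µg/ml kanamycin; loss of luminescence reflects streptokinase promoter inhibition or plain growth inhibition; 0% = median of DMSO wells and 100% = positive control at its reference dose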
MPTP block: blocks calcium-induced mitochondrial swelling | isolated mouse mitochondria, Ca2+ swelling absorbance, 30 min | inhibition, % at 10 µM | hit rate 1.4% among 360,000;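 active = inhibition of 50% or more, scaled per plate between neutral and stimulator controls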;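 also: 0% = DMSO wells given calcium and 100% = 1 mM EGTA wells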
Mdm2-MdmX conf: human Mdm2/MdmX binding inhibition, confirmed; shares compounds with Mdm2 MdmX PPI; luminescent assay; inhibition, % at 8 µM; hit rate 55% among 10,000; in the data active = inhibition above about 40%
FLuc counter: full-length luciferase inhibition in Mdm2/MdmX counter-screen; hit rate 77% among 6,200; inhibition, % at 8 µM; SaOS-2 full-length luciferase counterscreen, luminescence; AID 504607; shares compounds with Mdm2 MdmX PPI;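 active = mean inhibition at 8 µM reaching about 37%, which flags the compound as non-specific, limit read from the data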;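 also: p53-null SaOS-2 cells with luciferase driven by a doxycycline-inducible promoter; compound on cells about two nights before reading with doxycycline added after day one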
MPTP counter: mitochondrial membrane potential, counter-screen. shares compounds with MPTP block. isolated mitochondria, Rhodamine 123 fluorescence. inhibition, % at 10 µM. hit rate 78% among 5,000. AID 624504; in the data active = inhibition above about 22%;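 also: 0% = DMSO vehicle and 100% = positive control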
MPTP swell DR: dose response confirmation of mitochondrial permeability transition pore inhibitors. shares compounds with MPTP block. isolated mitochondria swelling, absorbance. IC50, µM. hit rate 58% among 780; in the data active = IC50 below about 20 µM
MPTP cs DR: MPTP inhibitor counter-screen activity, dose response; isolated mitochondria counterscreen, fluorescence read-out; hit rate 49% among 780; shares compounds with MPTP block; IC50, µM; AID 651564; in the data active = IC50 below about 80 µM
The depositor's hits bear a star; i = inactive; . = not tested or not shown; ! = not active in a repeat.

SMILES	GRIN3A LBD mod	Beta cell apopt	Mdm2 MdmX PPI	CSC inhib	SKKanGAS inh	MPTP block	Mdm2-MdmX conf	FLuc counter	MPTP counter	others
COc1ccc(CC(=O)NNC(=O)COc2ccc(F)cc2)cc1S(=O)(=O)N1CCOCC1	-4	-1	2	21	.	-1	.	.	.
Cc1cccc(CCN2C(Nc3ccccc3)=NC[C@@H]2CC(C)C)c1	0	-2	48	25	.	2	.	.	.
Cc1cc(NCCN2CCOCC2)n2nc(C)c(-c3ccccc3)c2n1	-3	-5	7	-8	0	0	.	.	.
O=C(Nc1cccc(Cl)c1)C1C2CCC3C(CCC21)C3(Cl)Cl (centres undefined)	14*	6	69*	-13	3	99*	13	.	96*
CCN1/C(=C/c2ccc3cc(C)ccc3[n+]2CC)Sc2ccc3sccc3c21	1	140*	101*	49	115*	80*	87*	17	87*
COc1cccc(/C=C2/Sc3ccc(C(=O)NCCN4CCCCCC4)cc3NC2=O)c1	-7	.	98*	-16	12	95*	30	.	-7
Cc1cc(C)cc(CC(Cc2nc3ccccc3[nH]2)c2nc3ccccc3[nH]2)c1 (centres undefined)	-7	46	91*	182*	57*	96*	24	.	108*
Cc1cc(=O)n(CC(=O)Nc2cc(Cl)ccc2C)c(C(C)C)n1	1	5	13	-16	-4	1	.	.	.
NS(=O)(=O)c1ccc(Sc2nc3ccccc3s2)c([N+](=O)[O-])c1	-3	5	79*	42	7	60*	82*	56*	43*
CCOC(=O)c1ccc(NC(=O)c2cccc(S(=O)(=O)N3c4ccccc4CC3C)c2)s1 (centres undefined)	25*	36	57*	47	36	74*	33	.	73*
O=C(c1ccc2ccccc2c1)C1CCCN(C(=O)c2noc3c2CCCC3)C1 (centres undefined)	-2	0	17	22	7	-1	.	.	.
COc1ccc(-c2csc(N(CCCN(C)C)C(=O)c3ccc(C)cc3)n2)cc1	0	-20	26	-7	0	4	.	.	.
CCC(C)Sc1ccc(-c2nc3cc(C)ccn3c2NC2CCCCC2)cc1 (centres undefined)	-10	.	85*	.	.	56*!	-42	.	101*
CCCC[C@@H](CNC)NC[C@H](NCCCCC1CCCCC1)C(C)C	1	.	98*	-25	9	90*	43*	65*	-23	MPTP swell DR=6.8*;MPTP cs DR=>80
Cc1cc(C)nc(/N=C(\N)Nc2cccc(OCc3ccccc3)c2)n1	1	-28	73*	-12	12	83*	50*	66*	64*
Cc1nc(Nc2ccc(Cl)c(Cl)c2)sc1C(=O)Nc1ccccc1	32*	86*	52*	88*	91*	82*	6	.	64*
CN(C)CCCNc1ncnc2c1c(-c1ccccc1)cn2-c1ccccc1	-1	2	61*	15	-4	59*	42*	89*	-6	MPTP swell DR=i;MPTP cs DR=>80
CN(C)CCCN(C(=O)c1cc2cc([N+](=O)[O-])ccc2s1)c1nc2cc3c(cc2s1)OCCO3	-5	.	97*	63	10	83*	65*	77*	-30
COCOc1ccc(-c2ncc(OC)nc2NC(=O)c2ccsc2)cc1	.	.	.	.	.	0	.	.	.
COC(=O)c1ccc(NCc2cc(O)ccc2O)cc1O	1	.	.	.	.	-1	.	.	.
CN=C1c2c(-c3ccccc3)c3cc(OC)ccc3n2CCN1C	0	-4	51*	-6	6	68*	21	.	-5	MPTP swell DR=10*;MPTP cs DR=>80
CN1CCN(C2=Cc3ccc(Cl)cc3Sc3ccc(F)cc32)CC1	-2	9	60*	121*	60*	95*	29	.	-9
CN1C(=O)/C(=C\c2cc(N=Nc3ccccc3)ccc2O)SC1=S	-2	13	91*	0	83*	100*	54*	34	76*
O=C(/C=C/c1ccccc1)NC(NC(=S)Nc1ccc(Cl)cc1)C(Cl)(Cl)Cl (centres undefined)	25*	46	60*	35	63*	99*	62*	24	58*
Cn1c(=O)c2cc(NC(=O)OCCF)ccc2n1Cc1cccc(C(F)(F)F)c1	.	.	.	.	.	1	.	.	.
SMILES	GRIN3A LBD mod	Beta cell apopt	Mdm2 MdmX PPI	CSC inhib	SKKanGAS inh	MPTP block	Mdm2-MdmX conf	FLuc counter	MPTP counter	others
O=S(=O)(Nc1ccc(-c2ccc3nncn3n2)cc1)c1ccccc1F	2	8	14	-5	-3	-2	.	.	.
COc1ccc(NC(=S)NC(NC(=O)CCl)C(Cl)(Cl)Cl)c([N+](=O)[O-])c1 (centres undefined)	0	3	28	1	-9	9	.	.	.
CCN1C(=O)c2cccc3c(NS(=O)(=O)c4ccc(NC(C)=O)cc4)ccc1c23	-7	-3	44	-14	2	9	.	.	.
CCOC(=O)c1cc(-c2ccccc2)sc1NC(=O)COC(=O)c1cccc(S(N)(=O)=O)c1	3	35	74*	15	6	3	26	.	.
O=C(O)c1ccccc1C(=O)Nc1cccc([N+](=O)[O-])c1	-1	.	1	-9	-2	0	.	.	.
COc1cc(CNCCO)cc(Br)c1OCc1ccccc1	-2	4	2	.	-1	2	.	.	.
N#Cc1c(F)cccc1N1CCN(Cc2ccc3c(c2)OCO3)CC1	3	2	3	8	12	1	.	.	.
Cc1ccc(SCc2cc(=O)[nH]c(Nc3nc(C)c4ccc(C)cc4n3)n2)cc1	1	.	31	.	35	2	.	.	.
COc1cc(CNCCCN2CCOCC2)cc(Br)c1OCc1ccc(Cl)cc1	-1	19	69*	-9	-6	74*	45*	59*	-9
CCOc1ccc(-c2c(C(=O)N/N=C/c3ccc(O)cc3)nnn2-c2nonc2N)cc1	8	-7	-6	3	-7	3	.	.	.
COc1cc(C2NCC(c3ccc(Cl)cc3Cl)c3c2[nH]c2ccccc32)cc(OC)c1OC (centres undefined)	-1	11	61*	81*	40	88*	10	.	-21	MPTP swell DR=i;MPTP cs DR=>80
O=C(Cc1ccc([N+](=O)[O-])cc1)Nc1cc(C(F)(F)F)cc(C(F)(F)F)c1	-2	13	51*	13	-1	77*	75*	63*	98*
